Screening data deposited in PubChem BioAssay by several laboratories.
Most compounds without a hit are left out; they make up all but 3.5% or so of the library.
FBA Mtb inh: Mtb FBA enzyme inhibitors, primary screen, biochemical, fluorescence, strain H37Rv | AID 588726, 2011 | purified M. tuberculosis FBA, fluorescence read-out | hit rate 2.3% among 360,000 | Fructose-bisphosphate aldolase (Mycobacterium tuberculosis (strain ATCC 25618 / H37Rv)), … | inhibition, % at 1 µM; in the data active = inhibition above about 27%
Target sequence (P9WQA3 whole entry, looked up): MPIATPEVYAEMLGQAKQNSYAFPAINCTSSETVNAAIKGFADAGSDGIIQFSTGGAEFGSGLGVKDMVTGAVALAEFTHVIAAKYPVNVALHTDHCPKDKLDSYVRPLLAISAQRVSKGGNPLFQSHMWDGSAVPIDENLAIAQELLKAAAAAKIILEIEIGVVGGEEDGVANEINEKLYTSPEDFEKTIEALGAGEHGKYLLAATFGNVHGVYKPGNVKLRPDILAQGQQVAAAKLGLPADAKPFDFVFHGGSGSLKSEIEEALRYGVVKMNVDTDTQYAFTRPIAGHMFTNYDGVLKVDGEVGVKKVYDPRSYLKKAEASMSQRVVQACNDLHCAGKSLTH
Rv3671c inh: Rv3671c serine protease inhibitors, primary screen, biochemical, fluorescence polarization, M. tuberculosis H37Rv | P9WHR9 | inhibition, % at 5.96 µM | hit rate 0.048% among 320,000; in the data active = inhibition above about 38%;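 also: extracellular domain of Rv3671c used as enzyme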
GDH-TPI inh: GDH-TPI coupling enzyme inhibitors, primary screen, artefact control for M. tuberculosis FBA inhibitor project, biochemical, absorbance, full deck; GDH-TPI coupled enzyme counterscreen, NADH absorbance; hit rate 1.2% among 360,000; inhibition, % at 4.8 µM; in the data active = inhibition above about 30%
UGM FP inh: M. tuberculosis UGM enzyme inhibitors, primary screen, biochemical, fluorescence polarization, single point; purified UGM, fluorescence polarization probe displacement; AID 504406, 2011; inhibition, % at 10 µM; UDP-galactopyranose mutase (Mycobacterium tuberculosis (strain ATCC 25618 / H37Rv)), …; hit rate 0.06% among 320,000; in the data active = inhibition above about 10%, passing the limit was not always enough
Of the large screens only hits and unclear results are named; the others gave an inactive call.

COc1ccc(-c2cn3cccnc3n2)cc1Br	FBA Mtb inh active
COc1ccc(-c2cc(C(F)(F)F)nc(SCC(=O)N(C)Cc3cn(C)nc3C)n2)cc1OC	GDH-TPI inh 41
COC(=O)c1ccc(-c2cc(C(=O)O)c3cc4c(cc3n2)OCCO4)cc1	FBA Mtb inh active
Nc1ccc(C#Cc2ccc3oc4ccccc4c(=O)c3c2)cc1	none
O=C(Nc1ccc(Cl)cc1)NC1CCCCNC1=O (centres undefined)	none
CC(c1ccccn1)N(C)C(=O)c1ccc2nc(Cc3ccccc3F)oc2c1 (centres undefined)	none
CC(=O)Nc1cccc(-c2csc(C(C)(O)c3ccc(F)c(F)c3)n2)c1 (centres undefined)	none (no result: Rv3671c inh, UGM FP inh)
COc1ccc(N=CC2=C(Nc3ccc(OC)cc3)c3c(C)nn(-c4ccccn4)c3CC2)cc1	UGM FP inh 14.4 (no result: FBA Mtb inh, GDH-TPI inh)
Cc1ccccc1NC(=S)N/N=C/c1ccc(O)cc1O	GDH-TPI inh 56
CN(c1ccccc1)c1ccc(/C=C(\CCC(=O)O)c2nc3ccccc3s2)cc1[N+](=O)[O-]	none
CC(=O)c1ccc(N/N=C(/C(N)=O)C2=NC(C)(C)Cc3ccccc32)cc1	GDH-TPI inh 34.6
O=C(NCc1ccc(F)cc1)c1cccc2c1C(=O)c1ccc(N3CCC(Cc4ccccc4)CC3)cc1S2(=O)=O	UGM FP inh 32.7
CCOC(=O)/C(C#N)=C/c1c(N2CCN(CC)CC2)nc2c(C)cccn2c1=O	none
OCCN(CCO)c1ncnc2c1sc1nc(N3CCOCC3)c3c(c12)CCCC3	none
CCCC(=O)NC1=C(N2CC2)C(=O)C(NC(=O)CCC)=C(N2CC2)C1=O	GDH-TPI inh 33.2 (no result: Rv3671c inh, UGM FP inh)
COc1ccc(-c2nc3ccccc3nc2-c2ccccc2)cc1OC	GDH-TPI inh 31
CNc1nc(Nc2ccc(C(=O)OC)cc2)c2sccc2n1	none (no result: Rv3671c inh, UGM FP inh)
Nc1ccccc1C=C1Cc2ccccc2C1=O	none (no result: Rv3671c inh, UGM FP inh)
COc1ccc(NC(=O)c2cc(C3CCCCN3S(C)(=O)=O)on2)c(C)c1 (centres undefined)	none (no result: Rv3671c inh, UGM FP inh)
N#C/C(=N\Nc1cc(Cl)cc(Cl)c1)c1nnc2n1CCCCC2	GDH-TPI inh 32.7
COCCN(CCOc1cc(C)cc(C)c1)Cc1ccc(Cl)cc1	none
CC(=O)OCCn1c2nc(=O)[nH]c(=O)c-2nc2cc(C)c(C)cc21	UGM FP inh 108 (no result: Rv3671c inh)
COC(=O)c1ccc2c(=O)[nH]c(COC(=O)c3c(-c4ccccc4)noc3C)nc2c1	none
O=CNc1cc(-c2cccc(O)c2)cn2c(-c3ccc(F)cc3)cnc12	none (no result: Rv3671c inh, UGM FP inh)
CC(C(=O)Nc1ccc2c(c1)OCCO2)N(C)CC(=O)Nc1ccccc1Br (centres undefined)	none (no result: Rv3671c inh, UGM FP inh)
CCOC(=O)Nc1ccc2c(COC(=O)C(NS(=O)(=O)c3ccc(Cl)cc3)C(C)O)cc(=O)oc2c1 (centres undefined)	FBA Mtb inh active
Cc1cc(=O)oc2cc(OCC(=O)N3CCN(c4ccc(F)cc4)CC3)ccc12	none
COc1cc(/C=N/NC(=S)NCc2ccco2)cc(OC)c1OC	GDH-TPI inh 37
S=c1[nH]nc(-c2cccnc2)n1/N=C/c1ccccc1	none
COc1cccc(OCC(=O)N2CCCc3ccccc32)c1	none
CN(C)S(=O)(=O)c1ccc(NC(=O)c2cc(-c3cccs3)nc3ccccc23)cc1	none (no result: UGM FP inh)
CC(=O)c1ccc(-c2nc3ccccc3n2C)o1	FBA Mtb inh active
COc1ccc(C(C#N)N2CCOCC2)cc1 (centres undefined)	none
COC(=O)CSc1ncnc2c1sc1nc(N3CCOCC3)c3c(c12)CCCC3	none
Cc1cc(OCC(=O)N2CCC(C(=O)O)(c3ccccc3)CC2)c2c(C)c(C)c(=O)oc2c1	FBA Mtb inh 64.0
O=C(NCCCN1CCOCC1)c1cc2c(s1)-c1ccccc1OC2	FBA Mtb inh active, GDH-TPI inh 35.3
CC(=O)C1=CCC(c2ccccc2Cl)N(S(=O)(=O)c2ccc(C)cc2)C1 (centres undefined)	none (no result: Rv3671c inh, GDH-TPI inh, UGM FP inh)
CCOc1ccc(/C(CCC(=O)O)=N/NC(=O)c2cccc(S(=O)(=O)Nc3ccccc3OC)c2)cc1	UGM FP inh 11.3
COCc1c(C(=O)N/N=C/c2ccc(C)o2)nnn1-c1nonc1N	GDH-TPI inh 38.1
Cc1cccc(COC(=O)C(Cc2ccccc2)NC(N)=O)c1 (centres undefined)	none
CSc1ncccc1C(=O)NNC(=O)c1ccc(NS(=O)(=O)c2cccs2)cc1	none
CC1=CC(C#N)(C#N)C(C#N)(C#N)C(c2ccccc2)N1 (centres undefined)	Rv3671c inh 43 (no result: FBA Mtb inh, GDH-TPI inh)
